Source: PubChem BioAssay AID1159580 (chemical genetic matrix, 2015)
Hit rate of the full screen: of about 5,500 compounds, about 2,000 (36%) were called active. About 18% were inconclusive and are not listed. Cut-off read from the data, not from the text of the source: active = normalized growth mostly below about 0.91 (no sharp cut-off); inconclusive = no clear call, values can overlap the other calls; inactive = mostly above about 0.92. This is one part of the list.

Assay: chemical genetic growth profiling, strain panel (AID 1159580);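 note: tested at 20 µM; growth read once vehicle control cultures reached saturation at 30 °C; 1 = growth at the plate median or of vehicle wells; lower values mean less growth of the strain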
Conditions: growth OD

Measured: normalized growth

CCNc1nc(Cl)nc(NCC)n1
inactive: S. cerevisiae deletion strains, locus YJR043C, strain POL32, active compounds read low 0.939 | S. cerevisiae deletion strains, locus YJR075W, strain HOC1, active compounds read low 0.998 | S. cerevisiae deletion strains, locus YKL009W, strain mrt4, active compounds read low 1.01 | S. cerevisiae deletion strains, locus YKL068W, active compounds read low 0.995 | S. cerevisiae deletion strains, locus YKL085W, strain MDH1 (second series), active compounds read low 1 | S. cerevisiae deletion strains, locus YKL085W, strain MDH1, active compounds read low 1 | S. cerevisiae deletion strains, locus YKL160W, strain elf1, active compounds read low 1 | S. cerevisiae deletion strains, locus YKL190W, strain CNB1, active compounds read low 1 | S. cerevisiae deletion strains, locus YKR001C, strain vps1, active compounds read low 1.02 | S. cerevisiae deletion strains, locus YKR026C, strain gcn3, active compounds read low 0.985 | S. cerevisiae deletion strains, locus YKR091W, strain srl3, active compounds read low 0.996 | S. cerevisiae deletion strains, locus YLL001W, strain dnm1, active compounds read low 1 | S. cerevisiae deletion strains, locus YLL026W, active compounds read low 0.981 | S. cerevisiae deletion strains, locus YLL041C, strain sdh2, active compounds read low 0.992 | S. cerevisiae deletion strains, locus YLR027C, strain aat2, active compounds read low 0.977 | S. cerevisiae deletion strains, locus YLR039C, strain RIC1, active compounds read low 1 | S. cerevisiae deletion strains, locus YLR058C, strain SHM2, active compounds read low 0.999 | S. cerevisiae deletion strains, locus YLR102C, strain apc9, active compounds read low 1.01 | S. cerevisiae deletion strains, locus YLR221C, strain rsa3, active compounds read low 0.987 | S. cerevisiae deletion strains, locus YLR258W, strain gsy2, active compounds read low 0.989 | S. cerevisiae deletion strains, locus YLR262C, strain YPT6 (second series), active compounds read low 0.992 | S. cerevisiae deletion strains, locus YLR262C, strain YPT6, active compounds read low 0.997 | S. cerevisiae deletion strains, locus YLR268W, strain sec22, active compounds read low 1 | S. cerevisiae deletion strains, locus YLR320W, strain mms22, active compounds read low 0.986 | S. cerevisiae deletion strains, locus YLR330W, strain CHS5, active compounds read low 0.994 | S. cerevisiae deletion strains, locus YLR342W, strain FKS1 (second series), active compounds read low 0.995 | S. cerevisiae deletion strains, locus YLR342W, strain FKS1, active compounds read low 0.991 | S. cerevisiae deletion strains, locus YLR357W, strain rsc2, active compounds read low 0.953 | S. cerevisiae deletion strains, locus YLR370C, strain arc18, active compounds read low 1.02 | S. cerevisiae deletion strains, locus YLR371W, strain rom2, active compounds read low 1 | S. cerevisiae deletion strains, locus YLR384C, strain iki3, active compounds read low 0.976 | S. cerevisiae deletion strains, locus YLR418C, strain cdc73, active compounds read low 0.985 | S. cerevisiae deletion strains, locus YML016C, strain PPZ1, active compounds read low 1 | S. cerevisiae deletion strains, locus YML032C, strain rad52, active compounds read low 1.01 | S. cerevisiae deletion strains, locus YML120C, strain ndi1, active compounds read low 1.03 | S. cerevisiae deletion strains, locus YML124C, strain tub3, active compounds read low 1.01 | S. cerevisiae deletion strains, locus YMR058W, strain fet3, active compounds read low 0.999 | S. cerevisiae deletion strains, locus YMR078C, strain ctf18, active compounds read low 1.01 | S. cerevisiae deletion strains, locus YMR125W, strain sto1, active compounds read low 0.99 | S. cerevisiae deletion strains, locus YMR129W, active compounds read low 0.997 | S. cerevisiae deletion strains, locus YMR205C, strain PFK2, active compounds read low 0.997 | S. cerevisiae deletion strains, locus YMR223W, strain ubp8, active compounds read low 1.01 | S. cerevisiae deletion strains, locus YMR231W, strain pep5, active compounds read low 0.995 | S. cerevisiae deletion strains, locus YMR263W, strain SAP30, active compounds read low 1.01 | S. cerevisiae deletion strains, locus YMR307W, strain GAS1, active compounds read low 1.06 | S. cerevisiae deletion strains, locus YNL067W, strain RPL9B, active compounds read low 0.988 | S. cerevisiae deletion strains, locus YNL071W, strain lat1, active compounds read low 0.998 | S. cerevisiae deletion strains, locus YNL128W, strain TEP1, active compounds read low 0.997 | S. cerevisiae deletion strains, locus YNL153C, strain GIM3, active compounds read low 0.985 | S. cerevisiae deletion strains, locus YNL209W, strain ssb2, active compounds read low 0.992 | S. cerevisiae deletion strains, locus YNL233W, strain BNI4, active compounds read low 1.01 | S. cerevisiae deletion strains, locus YNL248C, strain rpa49, active compounds read low 0.989 | S. cerevisiae deletion strains, locus YNL250W, strain rad50, active compounds read low 1.01 | S. cerevisiae deletion strains, locus YNL271C, strain bni1, active compounds read low 1.01 | S. cerevisiae deletion strains, locus YNL298W, strain CLA4, active compounds read low 1.02 | S. cerevisiae deletion strains, locus YNL307C, strain MCK1, active compounds read low 1.01 | S. cerevisiae deletion strains, locus YNL322C, strain KRE1 (second series), active compounds read low 0.997 | S. cerevisiae deletion strains, locus YNL322C, strain KRE1, active compounds read low 0.996 | S. cerevisiae deletion strains, locus YNR049C, strain mso1, active compounds read low 0.988 | S. cerevisiae deletion strains, locus YNR052C, strain pop2, active compounds read low 1.02 | S. cerevisiae deletion strains, locus YOL006C, strain TOP1, active compounds read low 1.04 | S. cerevisiae deletion strains, locus YOL012C, strain htz1 1.15 | S. cerevisiae deletion strains, locus YOL147C, strain pex11, active compounds read low 1.01 | S. cerevisiae deletion strains, locus YOR001W, strain rrp6, active compounds read low 0.982 | S. cerevisiae deletion strains, locus YOR061W, strain CKA2, active compounds read low 0.994 | S. cerevisiae deletion strains, locus YOR069W, strain VPS5, active compounds read low 1 | S. cerevisiae deletion strains, locus YOR070C, strain gyp1, active compounds read low 0.983 | S. cerevisiae deletion strains, locus YOR080W, strain dia2, active compounds read low 0.998 | S. cerevisiae deletion strains, locus YOR083W, strain WHI5, active compounds read low 1.01 | S. cerevisiae deletion strains, locus YOR106W, strain vam3, active compounds read low 1.01 | S. cerevisiae deletion strains, locus YOR136W, strain idh2, active compounds read low 1 | S. cerevisiae deletion strains, locus YOR144C, strain elg1, active compounds read low 1 | S. cerevisiae deletion strains, locus YOR184W, strain ser1, active compounds read low 1.02 | S. cerevisiae deletion strains, locus YOR265W, strain rbl2, active compounds read low 0.979 | S. cerevisiae deletion strains, locus YOR270C, strain vph1, active compounds read low 1.02 | S. cerevisiae deletion strains, locus YOR290C, strain snf2, active compounds read low 1.02 | S. cerevisiae deletion strains, locus YOR316C, strain cot1, active compounds read low 1 | S. cerevisiae deletion strains, locus YPL051W, strain arl3, active compounds read low 0.987 | S. cerevisiae deletion strains, locus YPL055C, strain LGE1, active compounds read low 0.992 | S. cerevisiae deletion strains, locus YPL078C, strain atp4, active compounds read low 1.03 | S. cerevisiae deletion strains, locus YPL106C, strain sse1, active compounds read low 0.987 | S. cerevisiae deletion strains, locus YPL240C, strain hsp82, active compounds read low 0.999 | S. cerevisiae deletion strains, locus YPL241C, strain CIN2, active compounds read low 0.995 | S. cerevisiae deletion strains, locus YPR119W, strain clb2, active compounds read low 0.998 | S. cerevisiae deletion strains, locus YPR141C, strain kar3, active compounds read low 1 | S. cerevisiae deletion strains, locus YPR163C, strain tif3, active compounds read low 1 | S. cerevisiae deletion strains, locus YPR167C, strain met16, active compounds read low 0.996 | S. cerevisiae deletion strains, strain wtn01, active compounds read low 1.01 | S. cerevisiae strains, strain wild type, active compounds read low 0.997
